# Measurements as given in the supplement of paper PMC8975748.
# Where a name gives a salt, the structure may show the parent alone.
# Test system: Saccharomyces cerevisiae BY4741 SeMeCo community
# Assay: z-score of subpopulation abundance vs DMSO median, subpopulation auxotrophic for HM; higher = larger share of this subpopulation than in DMSO controls
# Details: 10 µM; 24 h; SM minimal medium; subpopulation (auxotrophy): HM
# Protocol: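 Fluorescent four-plasmid SeMeCo (self-establishing metabolically cooperating S. cerevisiae BY4741 community; plasmids pH-mRuby2, pL-mWasabi, pU-eCFP, pM-TagRFP657) was grown 24 h in minimal SM medium with each Selleck FDA-approved drug at 10 µM in 384-well plates. Cells were fixed and imaged by high-content confocal microscopy. For each auxotrophic subpopulation (and the prototroph), a z-score gives the deviation from the DMSO vehicle-control population median.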
row,Compound,z-score of subpopulation abundance
1,Nc1nc(=O)[nH]cc1F [Flucytosine],17.8
2,COC(=O)Nc1nc2cc(C(=O)c3ccccc3)ccc2[nH]1 [Mebendazole],1.02
3,NC(=O)N1c2ccccc2CC(=O)c2ccccc21 [Oxcarbazepine],0
4,CC(C)(O/N=C(\C(=O)N[C@@H]1C(=O)N2C(C(=O)[O-])=C(C[n+]3ccccc3)CS[C@H]12)c1csc(N)n1)C(=O)O [Ceftazidime],-0.26
5,C/C=C\c1ccc(O)c(OC)c1 [Isoeugenol],0.2
6,Cc1c[nH]c(=O)[nH]c1=O [Thymine],0.33
7,OC(CCN1CCCCC1)(c1ccccc1)C1CCCCC1 (stereo not given) [Trihexyphenidyl hydrochloride],-0.75
8,COc1cc(Cc2cnc(N)nc2N)cc(OC)c1OC [Trimethoprim],-0.06
9,C[C@@H](O)[C@H]1C(=O)N2C(C(=O)O)=C(S[C@@H]3CN[C@H](C(=O)N(C)C)C3)[C@H](C)[C@H]12 [Meropenem],0.18
10,O=C(O)Cc1ccccc1Nc1c(Cl)cccc1Cl [Diclofenac acid],0.14
11,C[N+]1(C)CCC(=C(c2ccccc2)c2ccccc2)CC1 [Diphemanil Methylsulfate],0.58
12,C[C@@H]1C/C=C/C=C/C=C/C=C/[C@H](O[C@@H]2O[C@H](C)[C@@H](O)[C@H](N)[C@@H]2O)C[C@@H]2O[C@](O)(C[C@@H](O)C[C@H]3O[C@@H]3/C=C/C(=O)O1)C[C@H](O)[C@H]2C(=O)O [Natamycin],8.62
13,CC(N)C12CC3CC(CC(C3)C1)C2 (stereo not given) [Rimantadine],0.19
14,O=C(N[C@H](CO)[C@H](O)c1ccc([N+](=O)[O-])cc1)C(Cl)Cl [Chloramphenicol],-0.25
15,CC[N+](C)(C)c1cccc(O)c1 [Edrophonium chloride],-0.15
16,C[C@]12CCC(=O)C=C1[C@@H]1C[C@@H]1[C@H]1[C@@H]3[C@@H]4C[C@@H]4[C@@]4(CCC(=O)O4)[C@@]3(C)CC[C@@H]12 [Drospirenone],0.03
17,C[C@@H](c1ncncc1F)[C@](O)(Cn1cncn1)c1ccc(F)cc1F [Voriconazole],10.2
18,CNCCC(Oc1ccc(C(F)(F)F)cc1)c1ccccc1 (stereo not given) [Fluoxetine HCl],-0.49
19,CCCCCC(=O)O[C@]1(C(C)=O)CC[C@H]2[C@@H]3CCC4=CC(=O)CC[C@]4(C)[C@H]3CC[C@@]21C [Hydroxyprogesterone caproate],1.31
20,CO[C@@H]1[C@@H](OC(N)=O)[C@@H](O)[C@H](Oc2ccc3c(O)c(NC(=O)c4ccc(O)c(CC=C(C)C)c4)c(=O)oc3c2C)OC1(C)C [Novobiocin Sodium],1.59

row,Compound,z-score of subpopulation abundance
1,CC(=O)O[C@H]1C[C@@]2(C)[C@@H](C[C@@H](O)[C@H]3[C@@]4(C)CC[C@@H](O)[C@@H](C)[C@@H]4CC[C@@]32C)/C1=C(\CCC=C(C)C)C(=O)O [Fusidate Sodium],0.57
2,CO[C@@]1(NC(=O)Cc2cccs2)C(=O)N2C(C(=O)O)=C(COC(N)=O)CS[C@@H]21 [Cefoxitin sodium],0.04
3,Cc1nc2n(c(=O)c1CCN1CCC(c3noc4cc(F)ccc34)CC1)CCCC2O (stereo not given) [Paliperidone],0.04
4,N=C(N)NC(=O)c1nc(Cl)c(N)nc1N [Amiloride HCl dihydrate],1.29
5,Cc1c(-c2ccccc2)oc2c(C(=O)OCCN3CCCCC3)cccc2c1=O [Flavoxate HCl],0.21
6,CN1CCCN=C1/C=C/c1cccc(O)c1 [Oxantel Pamoate],-0.6
7,O=C(O)c1cc(/N=N/c2ccc(O)c(C(=O)O)c2)ccc1O [Olsalazine Sodium],-1.16
8,CC[C@@H]1/C=C(\C)C[C@H](C)C[C@H](OC)[C@H]2O[C@@](O)(C(=O)C(=O)N3CCCC[C@H]3C(=O)O[C@H](/C(C)=C/[C@@H]3CC[C@H](Cl)[C@H](OC)C3)[C@H](C)[C@@H](O)CC1=O)[C@H](C)C[C@@H]2OC [Pimecrolimus],1.95
9,CC1(C)S[C@@H]2[C@H](NC(=O)[C@H](N)c3ccccc3)C(=O)N2[C@H]1C(=O)OCOC(=O)[C@@H]1N2C(=O)C[C@H]2S(=O)(=O)C1(C)C [Sultamicillin],0.78
10,Nc1nc(N)nc(-c2cc(Cl)ccc2Cl)n1 [Irsogladine],-0.68
11,Clc1ccc(CCC(Cn2ccnc2)Sc2c(Cl)cccc2Cl)cc1 (stereo not given) [Butoconazole nitrate],1.46
12,C[C@@H]1[C@H](O)[C@@H](C)/C=C/C=C/C=C/C=C/C=C/C=C/C=C/[C@H](O[C@@H]2O[C@H](C)[C@@H](O)[C@H](N)[C@@H]2O)C[C@@H]2O[C@](O)(C[C@@H](O)C[C@@H](O)[C@H](O)CC[C@@H](O)C[C@@H](O)CC(=O)O[C@H]1C)C[C@H](O)[C@H]2C(=O)O [Amphotericin B],0.42
13,CO/N=C(\C(=O)N[C@@H]1C(=O)N2C(C(=O)O)=CCS[C@H]12)c1csc(N)n1 [Ceftizoxime sodium],-0.06
14,NNc1nncc2ccccc12 [Hydralazine HCl],-0.62
15,CN1CCc2cc3c(cc2C(=O)Cc2ccc4c(c2C1)OCO4)OCO3 [Protopine],-0.3
16,CN[C@@H]1[C@H](O)[C@H](NC)[C@H]2O[C@@]3(O)C(=O)C[C@@H](C)O[C@H]3O[C@@H]2[C@H]1O [Spectinomycin 2HCl],-0.56
17,CC(C)[C@H](N)C(=O)OCCOCn1cnc2c(=O)nc(N)[nH]c21 [Valaciclovir HCl],-0.81
18,C[C@H]1O[C@@H](O[C@H]2[C@@H](O)C[C@H](O[C@H]3[C@@H](O)C[C@H](O[C@H]4CC[C@@]5(C)[C@H](CC[C@@H]6[C@@H]5C[C@@H](O)[C@]5(C)[C@@H](C7=CC(=O)OC7)CC[C@]65O)C4)O[C@@H]3C)O[C@@H]2C)C[C@H](O)[C@@H]1O [Digoxin],-0.55
19,CN1CCC[C@@H]1Cc1c[nH]c2ccc(CCS(=O)(=O)c3ccccc3)cc12 [Eletriptan HBr],0.08
20,CC[C@@H]1C(=O)OC[C@@H]1Cc1cncn1C [Pilocarpine HCl],0.01
